Data reported in PubChem BioAssay (EPA / NIEHS).
Values joined by “and” are separate entries in the source; they are usually repeats but may differ in a detail not shown here. Identical values can stand only once. Where a structure was tested more than once in an assay, its records may differ in their call. Active and inactive are the calls of the source. How the source made its calls: active means hit-call score of the fitted dose curve at least 0.9, where 1 is the maximum; inactive means score below 0.9.

These compounds were tested on Macrophage colony-stimulating factor (MCSF), CSF1 (gene 1435) (assay: BSK_hDFCGF_MCSF: BioMAP Diversity Plus: hDFCGF Assay for Macrophage colony-stimulating factor (MCSF) Biomarker Activity (AID 2283060)). Conditions: primary human foreskin fibroblasts; actives raise or lower the signal.
Procedure: BSK_hDFCGF is a cell-based, multiplexed-readout assay that uses foreskin fibroblast, a human skin primary cell, with measurements taken at 24 hours after chemical dosing in a 96-well plate.BSK_hDFCGF_MCSF is an assay component measured in the BSK_hDFCGF assay. It measures M-CSF antibody related to regulation of gene expression using ELISA technology.Data from the assay component BSK_hDFCGF_MCSF was analyzed into 1 assay endpoint. This assay endpoint, BSK_hDFCGF_MCSF, was analyzed with bidirectional fitting relative to DMSO as the negative control and baseline of activity. Using a type of binding reporter, gain or loss-of-signal activity can be used to understand changes in the signaling as they relate to the gene CSF1. Furthermore, this assay endpoint can be referred to as a primary readout, because this assay has produced multiple assay endpoints where this one serves a signaling function. To generalize the intended target to other relatable targets, this assay endpoint is annotated to the cytokine intended target family, where the subfamily is colony stimulating factor.
The levels of cell surface (or secreted, indicated by the prefix "s") biomarker endpoints were measured by ELISA. Overt cytotoxicity to cells in confluent adherent cultures (all systems other than the BT system) was assessed by measuring total protein levels using sulforhodamine B (SRB) staining in parallel cultures at the time of biomarker measurements, indicated as SRB endpoints. For proliferation assays for adherent cell types, individual cell types are cultured at sub-confluence and relative cell numbers quantified by SRB staining at time points optimized for each system (48 h: 3C and CASM3C systems; 72 h: BT and HDF3CGF systems; 96 h: SAg system). SRB was performed by staining cells with 0.1% SRB after fixation with 10% TCA and reading wells at 560 nm.Viability and proliferation of PBMC (T cells) was quantified by Alamar Blue reduction for the SAg and BT systems. For PBMC viability (referred to as PBMC Cytotoxicity within the assay endpoint names), cells were plated (75,000/well in a 96-well plate) and then chemical samples added for 1 h before addition of activators, SEB and TSST-1 (20 ng/mL final concentration each). Cells were incubated for 90 h. Then, Alamar Blue (20 uL/well) (Invitrogen, Cat DAL1100) was added for 6 h, and the plates were read with a fluorescence microplate reader at 546/580 nm (excitation/emission). For PBMC proliferation, cells were plated and activated as above but incubated for only 16 h prior to addition of Alamar Blue. Plates were read after 6 h.

| SMILES | outcome | AC50 |
| --- | --- | --- |
| CCCOC(=O)c1ccccc1C(=O)OCCC | inactive | – |
| O=C(O)CCCc1ccc(N(CCCl)CCCl)cc1 | inactive | 16.6 µM (active) |
| O=c1[nH]c(Cl)c(Cl)cc1Cl | inactive | – |
| CC(C)CCCCCCCOC(=O)c1ccccc1C(=O)OCCCCCCCC(C)C | inactive | – |
| O=P1(NCCCl)OCCCN1CCCl (centres undefined) | inactive | – |
| O=S(=O)(c1ccccc1)c1ccccc1 | inactive | – |
| CC(C)COP(=O)(OCC(C)C)OCC(C)C | inactive | – |
| CC(C)(C)C(O)C(Oc1ccc(-c2ccccc2)cc1)n1cncn1 (centres undefined) | inactive | – |
| CCc1cc(C)cc(CC)c1-c1c(OC(=O)C(C)(C)C)n2n(c1=O)CCOCC2 | inactive | – |
| CC(C)CCCCCCCOP(=O)(Oc1ccccc1)Oc1ccccc1 | – | 8.47 µM (active) |
| O=C1C=CC(=O)C=C1 | – | 16 µM (active) and 13.5 µM (active) |
| O=C1C(Cl)=C(Cl)C(=O)C(Cl)=C1Cl | – | 20 µM (active) |
| c1ccc(Nc2ccc3ccccc3c2)cc1 | – | 34.4 µM (active) |
| COCC(=O)N(c1c(C)cccc1C)N1CCOC1=O | inactive | – |
| Clc1ccc(-c2ccccc2)cc1 | inactive | – |
| CC(=O)/C=C/c1ccccc1 | inactive | – |
| O=[N+]([O-])C=Cc1ccccc1 | – | 2.91 µM (active) |
| Cc1ccc(OP(=O)(Oc2ccc(C)cc2)Oc2ccc(C)cc2)cc1 (tested in a mixture with another compound) | – | 20 µM (active) |
| COc1ccc(CO)cc1 | inactive | – |

| SMILES | outcome | AC50 |
| --- | --- | --- |
| Oc1cc(Cl)ccc1Cl | inactive | – |
| O=[N+]([O-])c1ccc(Cl)cc1 | inactive | – |
| CNC(=O)Oc1cc(C)c(SC)c(C)c1 | inactive | – |
| O=C(CCl)c1ccccc1 | – | 5.84 µM (active) |
| Nc1ccc(-c2ccc(N)c(N)c2)cc1N | – | 16.1 µM (active) |
| [Cd+2].[Cl-].[Cl-] | – | 939 nM (active) and 1.2 µM (active) |
| O=[N+]([O-])O | inactive | – |
| CCCCCCCCCCCC#N | – | 28.8 µM (active) |
| CCC(C)c1cc([N+](=O)[O-])cc([N+](=O)[O-])c1OC(=O)C=C(C)C (centres undefined) | – | 6.13 µM (active) |
| CC(C)(C)C(=O)CCl | inactive | – |
| Oc1ccc(C2(c3ccc(O)cc3)c3ccccc3-c3ccccc32)cc1 | – | 2.26 µM (active) and 2.51 µM (active) |
| COC(C)(C)CCC[C@H](C)C/C=C/C(C)=C/C(=O)OC(C)C | – | 22.7 µM (active) |
| CC1(C)[C@H](C(=O)O[C@H](C#N)c2cccc(Oc3ccccc3)c2)[C@@H]1C=C(Br)Br | inactive | – |
| CC(C)(c1cc(Cl)c(O)c(Cl)c1)c1cc(Cl)c(O)c(Cl)c1 | – | 12.2 µM (active) |
| CCCC[N+](CCCC)(CCCC)CCCC | inactive | – |
| O=c1c2ccccc2c(=O)c2c1cc(Cl)c1[nH]c3c([nH]c12)c(Cl)cc1c(=O)c2ccccc2c(=O)c13 | – | 20 µM (active) |
| N#CCCCCC#N | inactive | – |
| C=CC(=O)OCC(CC)CCCC (centres undefined) | – | 20 µM (active) |
| C=CCN(CC=C)C(=O)C(Cl)Cl | inactive | – |
